Laboratory results: PubChem BioAssay (NCATS)
Inconclusive results are not listed. The source made the active and inactive calls. The call rests on the fitted dose curve; in most records, active means well fitted inhibition curve with a large enough effect; inconclusive means small, poorly fitted or top-dose-only effect; inactive means flat fitted curve, though single readings scatter.

What follows are compounds tested against Aldehyde dehydrogenase, mitochondrial (Homo sapiens) (UniProt P05091) (assay: qHTS for Inhibitors of the Aldehyde Dehydrogenase Family (ALDH2) Primary screen (AID 2061308;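 further: plate controls were vehicle for no effect and reference inhibitor for full effect; nearly all actives have a fitted effect of over 55% in size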)). Conditions: ALDH2 enzyme inhibition qHTS, 1536-well; series mostly up to 56 µM; activity change, negative = inhibition: at the top concentration.

SMILES	activity change, negative = inhibition	Potency
CCCn1c(-c2ccc(F)cc2)nc2c(NCCN3CCOCC3)nc(C)nc21	1.97% (inactive)	–
Cc1ccc(OCCn2c(CCNC(=O)c3ccc(Br)cc3)nc3ccccc32)cc1	-1.27% (inactive)	–
CCN(Cc1ccccc1)c1ccc(Br)cn1	-1.98% (inactive)	–
O=C(Nc1ccc(-c2cccnc2)nc1)c1cccs1	-5.49% (inactive)	–
N#Cc1ccc(NS(=O)(=O)c2ccc(NC(=O)Cc3ccc(Cl)c(Cl)c3)cc2)cc1	-8.38% (inactive)	–
N[C@@H](Cc1ccc(O[S+](=O)([O-])c2cccc3cnccc23)cc1)C(=O)N1CCN(c2ccccc2)CC1	7.22% (inactive)	–
COc1cccc(-n2cnc3cc(C(=O)N4CCCCC4)ccc32)c1	0% (inactive)	–
O=C1CCc2cc(S(=O)(=O)Nc3cccnc3)ccc2N1	-4.67% (inactive)	–
COc1ccccc1C1=Nn2c(nnc2-c2ccccc2C)SC1	–	inactive
N#Cc1cc(NC(=O)Nc2cccc(-c3ccncc3)n2)ccc1Cl	-14.6% (inactive)	–
CC(=O)Nc1cc2c(s1)CNCC2	-7.2% (inactive)	–
Cn1c2cc(C(=O)O)sc2c2cnn(Cc3ccccc3F)c(=O)c21	-2.9% (inactive)	–
CN1C(=O)NC(c2ccccc2Cl)C2=C1CCCC2=O (stereo not given)	-6.01% (inactive)	–
O=C(O)c1cccc(S(=O)(=O)N2CCN(S(=O)(=O)c3ccc4c(c3)OCCO4)CC2)c1	4.24% (inactive)	–
O=S(=O)(Nc1ccc(S(=O)(=O)Nc2nccs2)cc1)c1ccc2ccccc2c1	6.64% (inactive)	–
CCCn1c(C)nc2c(NCCCN(C)C)nc(C)nc21	7.29% (inactive)	–
COc1cccc(NC(=S)N2CCN(c3ccc4ccccc4n3)CC2)n1	3.66% (inactive)	–
Cc1cnc(-c2ccccc2C2COC2)nc1NCC1CCN(c2cccnc2)CC1	-13% (inactive)	–
Cc1cc2c(s1)c1cnn(Cc3ccc(OC(F)F)cc3)c(=O)c1n2C	8.2% (inactive)	–
Cc1cc(NC(=O)c2ccc(C)c(Nc3nccc(-c4cccnc4)n3)c2)cc(-n2cnc(C)c2)c1	-2.26% (inactive)	–

SMILES	activity change, negative = inhibition	Potency
c1nc(NCC2CCCC2)c2cc(-c3ccc4c(c3)OCO4)ccc2n1	-8.01% (inactive)	–
Cn1c2cc(Br)sc2c2cnn(Cc3c(F)cccc3F)c(=O)c21	12.1% (inactive)	–
Cc1cccc(-c2ccc3ncnc(NCc4cccs4)c3c2)c1	2.59% (inactive)	–
NC(=O)C1CCN(c2nc(-c3cccs3)cs2)CC1	-6.64% (inactive)	–
Cc1ccc(C2=NN(CC(=O)N(C)C(C)c3ccco3)C(=O)C2)cc1 (stereo not given)	11.8% (inactive)	–
O=S(=O)(c1cccc(F)c1)N1CCN(S(=O)(=O)c2ccc3c(c2)OCCO3)CC1	15.4% (inactive)	–
O=C(CNC(=O)c1ccc(-c2ccccc2)cc1)OC(C(=O)Nc1cc(C(F)(F)F)ccc1Cl)c1ccccc1 (stereo not given)	6.45% (inactive)	–
C=C1C(=O)OC2/C=C(\COC(C)=O)CC/C=C(\C=O)CC(OC(=O)CC(C)C)C12 (stereo not given)	6.51% [at 28 µM] (inactive)	–
O=C(OCC#CCSc1nnc(-c2cccc3ccccc23)o1)c1cccc(F)c1	-14.2% (inactive)	–
CCc1ccc(S(=O)(=O)Nc2cnccc2C(=O)Nc2nc(-c3ccccc3)cs2)cc1	18.2% (inactive)	–
OC[C@H]1O[C@@H](O[C@H]2[C@H](OCCc3ccccc3)O[C@H](CO)[C@@H](O)[C@@H]2O)[C@H](O)[C@@H](O)[C@@H]1O	-5.64% [at 28 µM] (inactive)	–
Cc1cc(C)n2ncc(C(=O)N3CCCC3)c2n1	-16.6% (inactive)	–
COc1cccc(CNc2ccc(S(=O)(=O)Nc3ccccc3)cc2)c1O	-15.1% (inactive)	–
CC(C)(C)OC(=O)CC(=O)NNC(=O)c1cc2ccccc2[nH]1	9.48% (inactive)	–
O=C1c2ccccc2C(=O)N1c1cncc2ccccc12	-1.9% (inactive)	–
Cc1cnc(-c2ccccc2OC(C)C)nc1NCc1ccc(-n2ccnn2)cc1	91.9% (inactive)	–
Cc1cc(F)ccc1S(=O)(=O)Nc1cnccc1C(=O)Nc1nc(-c2ccccc2)cs1	–	inactive
O=C(Nc1nc(-c2ccccc2)cs1)c1ccncc1NS(=O)(=O)c1ccccc1	-10.8% (inactive)	–
O=C(O)c1ccc(O)c2ncc(-c3cccc(N4CCOCC4)c3)cc12	2.15% (inactive)	–
Cc1cc(C)n2ncc(C(=O)NC3CCCCC3)c2n1	10.3% (inactive)	–
